# Test results reported in PubChem BioAssay (NCI).
# The panel holds about 83,000 compounds, 20% with a hit somewhere; the sample as a whole holds those more often.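 Method: cells in 96-well plates; compound added at one concentration; 48 h incubation; percent growth measured; values under 10 scored active.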 Activity calls are given as the source filed them.
# System: HL-60(TB) leukemia
# Experiment: NCI-60 one-dose screen, 48 h (100 = growth as untreated, 0 = no growth, -100 = all killed)
# Settings: 10 µM unless noted
row,SMILES,growth
1,O=C(/C=C\c1ccc(O)c(O)c1)c1ccccc1O,11.6% (inactive)
2,C=CC(=O)Nc1cccc(C)c1Nc1cc(-c2cccnc2Cc2c(C)c(OC)cc(OC)c2C)ncn1,-23% (active)
3,COc1ccc(-c2cc(/C=C/C(=O)c3ccc(N)cc3)[nH]n2)cc1OC,20.1% (inactive)
4,O=S(=O)(c1ccc(NCSc2nc3ccccc3s2)cc1)c1ccc(NCSc2nc3ccccc3s2)cc1,72.7% (inactive)
5,CC[C@]1(O)CC2CN(CCc3c([nH]c4ccccc34)C(C(=O)OC)(c3cc4c(cc3OC)N(C=O)[C@H]3[C@@](O)(C(=O)OC)[C@H](OC(C)=O)[C@]5(CC)[C@@H]6C[C@@H]6CN6CC[C@]43[C@@H]65)C2)C1 (stereo not given in full),0.642% (active)
6,O=C(NC1CCCCCC1)c1ccc2c(=O)n3c(nc2c1)CCCCC3,144% (inactive)
7,CS(=O)(=O)Nc1cc(-c2ccc3ncnc(Nc4ccc(F)c(Cl)c4)c3c2)cnc1Cl,1.75% (active)
8,O=C1N[C@@H]2[C@@H](O)[C@@H](O)[C@H](O)C[C@H]2c2cc3c(c(O)c21)OCCO3,-18.8% (active)
9,C=CCn1c(SCC(=O)Nc2ccc(C(=O)/C=C/c3cc(OC)c(OC)c(OC)c3)cc2)nnc1-c1ccc(Cl)cc1,12.3% (inactive)
10,O=C(Nc1ccc(F)cc1F)c1cc(Cl)ccc1O,-31.4% (active)
11,O=C1C=CC(=O)N1Cc1ccco1,108% (inactive)
12,O=C1/C(=C/c2cccc(OCc3ccccc3)c2)Oc2cc(OCCN3CCCCC3)ccc21,67% (inactive)
13,CC1=C2[C@@H](CC1)[C@]1(C)O[C@@](C(C)C)(C[C@H]1OC(=O)CO)[C@H]2OC(=O)CCCc1ccccc1,1.28% (active)
14,CC(C)c1nc(N(C)S(C)(=O)=O)nc(-c2ccc(F)cc2)c1/C=C/C(=O)C[C@@H](O)CC(=O)O,106% (inactive)
15,O=C(Nc1ccc(Nc2ncnc3sc4c(c23)CCOC4)cc1)Nc1ccc(Cl)c(C(F)(F)F)c1,98.9% (inactive)
16,COc1ccc(-n2c(COc3ccc(F)cc3)n[nH]c2=S)cc1,126% (inactive)
17,COC(=O)/C=C/c1cc(OC(C)=O)c2c(c1)C(C(=O)OC)C(c1ccc(OC(C)=O)c(OC(C)=O)c1)O2 (stereo not given),-35% (active)
18,COC(=O)Nc1nc2ccc(C(=O)C3CC3)cc2[nH]1,-56.2% (active)
19,Cn1cc(CC2CC(=O)N(c3ccccc3)C2=O)sc1=NC(=O)c1ccccc1 (stereo not given),114% (inactive)
20,CC(=O)c1cc2c(cc1F)C(C)(C)CCC2(C)C,86.3% (inactive)

row,SMILES,growth
1,Cc1ccc(CNc2c3ccccc3nc3cc(NC(=O)CCN4CCCC4)ccc23)cc1,-64.3% (active)
2,CC/C(Cc1ccccc1)=C(\c1ccc(OCCN2CCCC2)cc1)c1ccc(OC(C)=O)cc1,71.3% (inactive)
3,COC(=O)c1cccc2c1N(C)c1c(cccc1C(=O)OC)CC2,71.6% (inactive)
4,COc1cc(C(=O)/C=C/c2c(C)n([O-])c3ccc(Cl)cc3[n+]2=O)cc(OC)c1OC,-59.5% (active)
5,O=C(NCC(c1ccsc1)N1CCCCCC1)c1ccc(C(F)(F)F)cc1 (stereo not given),97.5% (inactive)
6,COc1cc(-c2nn3c(/C=C4/C(=O)Nc5ccccc54)c(-c4ccc(C)cc4)nc3s2)cc(OC)c1OC,34.8% (inactive)
7,O=Nc1ccccc1N=O,78.3% (inactive)
8,COc1cc(COC(=O)CCCCC[P+](c2ccccc2)(c2ccccc2)c2ccccc2)c(OC)c2c1OCO2,-9.81% (active)
9,O=C(O)c1cc2ccccc2s1,112% (inactive)
10,O=C(O)Cn1ccc2ccccc21,104% (inactive)
11,CC/C(=C(/c1ccc(Cl)cc1)c1ccc(OCCN2CCCC2)cc1)c1ccccc1,17.4% (inactive)
12,C=C(C)[C@@H]1CC[C@]2(C(=O)NCCCN)CC[C@]3(C)[C@H](CC[C@@H]4[C@@]5(C)CC[C@H](O)C(C)(C)[C@@H]5CC[C@]43C)[C@@H]12,1.25% [100 µM] (active)
13,COc1cc(/C=C2\SC(=S)N(/C=C/c3nc4ccccc4[nH]c3=O)C2=O)cc(OC)c1OC,70% (inactive)
14,COc1ccc(C2C=C(c3ccc(Cl)cc3)N=C3SC=CN32)c(Br)c1 (stereo not given),92.9% (inactive)
15,O=C(N=Nc1c(O)[nH]c2ccc(Br)cc12)c1cc(-c2ccccc2)on1,84.9% (inactive)
16,CCC1CCc2nc3sc(C(=O)Nc4cccc(F)c4)c(N)c3cc2C1 (stereo not given),23% (inactive)
17,CCOC(=O)c1cc(C(=O)c2cc(OC)c(OC)c(OC)c2)n2c1ccc1ccccc12,-12.9% (active)
18,Cc1nc2ccccc2n1CC1C(=O)NC(=O)NC1=O,102% (inactive)
19,Cc1cc(CC(C)CC(C)(C)C)n(O)c(=O)c1 (stereo not given) (tested in a mixture with another compound),-27.7% (active)
20,Brc1ccc(-c2cnc3nonc3n2)cc1,19.6% (inactive)
